CHT allo act – CHT positive allosteric modulators, primary screen, cell-based, membrane potential dye, choline EC20 | High affinity choline transporter 1 (Homo sapiens), Q9GZV3 | CHT-expressing cells; hits give high values; LV-AA mutant CHT in HEK293 cells | B-score at 10 µM | hit rate 0.49% among 310,000 | AID 488977, 2010;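 active = initial fluorescence not abnormally high and integrated response B-score, plate-corrected, over 3 SD above library mean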
CHT inh – inhibitors of human choline transporter CHT; CHT-expressing cells, membrane potential dye, choline response; hits give low values; B-score at 10 µM; hit rate 0.86% among 310,000;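 active = B-score over 3 SD under the library average, and starting fluorescence ratio not unusually high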;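 note: choline stimulus applied at its EC90 after an EC20 pre-addition; B-score computed on integrated fluorescence ratio after choline addition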
TMEM16A act – TMEM16A chloride channel activators or potentiators, primary screen, cell-based, HTS | Anoctamin-1 (Mus musculus), Q8BHY3 | hit rate 0.3% among 340,000 | B-score at 10 µM | HEK293 TMEM16A/YFP-H148Q/I152L, iodide quench fluorescence; hits give low values;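 active = fluorescence-ratio B-score plate-corrected deviation score at least 3 library SD below zero, with starting fluorescence score within 5 deviations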;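 note: channel opened by trigger with iodide after compound preincubation; score built on the fluorescence ratio of max minus min over baseline; more negative score means more quench and so TMEM16A activation or potentiation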
ANO1 block – TMEM16A chloride channel inhibitors, primary screen, cell-based, HTS; Anoctamin-1 (Mus musculus), Q8BHY3; HEK293 TMEM16A/YFP iodide influx fluorescence, ionomycin; normalized B-score (activity score, 25-100; higher = stronger inhibition) at 10 µM; hit rate 1.2% among 310,000;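 active = ratio plate-corrected score three or more library SD toward inhibition, starting fluorescence score within five deviations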;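 note: score derived from kinetic fluorescence span divided by baseline fluorescence per well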
HDAC3 inhib – HDAC3 deacetylase inhibitors, primary screen, biochemical, fluorescence, cell-free homogeneous | Histone deacetylase 3 (Homo sapiens), O15379 | recombinant HDAC3, fluorogenic peptide/trypsin coupled | inhibition, % at 8.3 µM | hit rate 0.15% among 320,000 | AID 2718, 2010; in the data active = inhibition above about 26%, passing the limit was not always enough; inconclusive = no clear call, values can overlap the other calls
Target sequence (O15379 whole entry, looked up): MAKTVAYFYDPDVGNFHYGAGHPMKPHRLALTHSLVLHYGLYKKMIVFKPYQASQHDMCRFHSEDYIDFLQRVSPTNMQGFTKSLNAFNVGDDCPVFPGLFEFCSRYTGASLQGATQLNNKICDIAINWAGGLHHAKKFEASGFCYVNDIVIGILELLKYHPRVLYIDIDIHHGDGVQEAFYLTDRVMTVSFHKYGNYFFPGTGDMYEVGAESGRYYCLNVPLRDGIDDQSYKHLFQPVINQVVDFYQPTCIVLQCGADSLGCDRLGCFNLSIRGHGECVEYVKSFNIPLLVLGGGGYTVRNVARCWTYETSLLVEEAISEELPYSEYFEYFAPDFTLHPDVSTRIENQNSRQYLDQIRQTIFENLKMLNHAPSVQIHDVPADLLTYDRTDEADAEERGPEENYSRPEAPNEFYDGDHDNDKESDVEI
PHOSPHO1 block – PubChem AID 1565; Phosphoethanolamine/phosphocholine phosphatase (Homo sapiens), Q8TCT1; recombinant PHOSPHO1, absorbance phosphatase assay; inhibition, % at 13.3 µM; hit rate 1.1% among 290,000; in the data active = inhibition above about 60%
Target sequence (Q8TCT1 whole entry, looked up): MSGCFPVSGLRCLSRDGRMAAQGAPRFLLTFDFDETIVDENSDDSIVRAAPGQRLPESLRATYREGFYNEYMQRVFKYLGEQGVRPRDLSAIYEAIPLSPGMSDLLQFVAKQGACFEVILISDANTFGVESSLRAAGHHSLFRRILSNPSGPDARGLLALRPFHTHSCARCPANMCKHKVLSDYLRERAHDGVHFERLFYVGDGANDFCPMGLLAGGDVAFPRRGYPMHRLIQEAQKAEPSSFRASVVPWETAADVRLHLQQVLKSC
Large screens that a line does not name were inactive. The list is not random: actives were taken first. Their share in the collection is about 3.2%.

OC(CN1CCCCC1)CN1CCCCC1	none
Cc1nc2ccccc2c2oc(C(=O)NCC3COc4ccccc4O3)cc12 (stereo not drawn)	ANO1 block 25
CC(C)OCCCn1c(=S)[nH]c2cc3c(cc2c1=O)OCO3	PHOSPHO1 block 88
O=C(CSc1nnc2scc(-c3ccccc3)n12)Nc1nsc(-c2ccccc2)n1	PHOSPHO1 block 67
Cc1ccc(-c2n[nH]c(=S)n2/N=C/c2cccn2C)cc1	none
CCCCn1c(N)c(N(CCOC)C(=O)CSc2ccc([N+](=O)[O-])cc2)c(=O)[nH]c1=O	none (no result: CHT allo act, CHT inh, ANO1 block, PHOSPHO1 block)
Cc1ccc(S(=O)(=O)N(CC(=O)N2CCC(C)CC2)c2cccc(C)c2)cc1	ANO1 block 25
O=C(Nc1ccc(C(=O)O)cc1)Nc1ccc([N+](=O)[O-])cc1	none
COc1ccc(CC(NC(C)=O)C(=O)N2CCN(C(=O)Nc3cccc(F)c3)CC2)cc1OC (stereo not drawn)	none
Cn1c(=O)cc2c3c(c(N4CCCCC4)ccc31)C(=O)c1ccccc1-2	none
O=C(O)c1nccnc1C(=O)Nc1ccc(Oc2c(Cl)cccc2Cl)nc1	none
CC1CC(C)C[N+](=C2C=C(N3CCCC3)CC(C)(C)C2)C1 (stereo not drawn)	none (no result: CHT allo act, CHT inh, ANO1 block, HDAC3 inhib)
COc1ccc(-n2cnnc2SCC(=O)N2CCN(c3ccccc3)CC2)cc1	PHOSPHO1 block 93
COCCNC(=O)/C(C#N)=C/c1cc(C(C)C)c(OC)cc1C	PHOSPHO1 block 60.9
O=C(NC1CCCCC1)c1n[nH]c2c1CCCCC2	none (no result: PHOSPHO1 block)
Cc1nnc(N2CCC(C(=O)NC3CCC(C)CC3)CC2)c2nn(-c3ccc(Cl)cc3)c(C)c12 (stereo not drawn)	ANO1 block 100
CCCCn1c(=O)[nH]c2nc3cc(N)ccc3nc2c1=O	none
CN1CCN(C(=S)NC(=O)c2cccc(S(=O)(=O)N(C)C)c2)CC1	none
S=c1[nH]nc(CSc2nc3ccccc3s2)n1Cc1ccccc1	PHOSPHO1 block 97.5
COc1ccc(C(=O)/C(C#N)=N/Nc2ccccc2[N+](=O)[O-])cc1	none
O=C(CSc1nnc(-c2ccco2)c(-c2ccco2)n1)Nc1ccccc1	PHOSPHO1 block 64
CC(=O)c1c(C)[nH]c(C(=O)NCc2ccc(F)cc2)c1C	none
Cc1cccc(C(=O)NNC(=O)c2ccc(NC(=O)C(C)(C)C)cc2)c1	none (no result: PHOSPHO1 block)
O=[N+]([O-])c1ccc(NC(=S)NCCc2ccc(Cl)cc2)cc1	ANO1 block 100
COCCN(C(=O)Cc1cccs1)C(C(=O)NC1CCCC1)c1cc(OC)c(OC)c(OC)c1 (stereo not drawn)	PHOSPHO1 block 61.5
Fc1ccc(COc2cccc(CNCc3ccncc3)c2)cc1	ANO1 block 25
O=S(=O)(/C=C/c1ccccc1)N1CCN(Cc2ccccc2)CC1	none
CC(C)CNC(=S)NNC(=O)CC(C)O (stereo not drawn)	PHOSPHO1 block 61.0
COCCNC(=O)c1ccc(Cn2c(=S)[nH]c3cc4c(cc3c2=O)OCO4)cc1	PHOSPHO1 block 98
CC(NCc1ccc(OCc2ccc(Cl)cc2)cc1)C(O)c1ccccc1 (stereo not drawn)	none
CCN(CC)S(=O)(=O)c1ccc(S(=O)(=O)Nc2ccc3c(c2)oc2ccccc23)cc1	none
COC(CNC(=O)c1ccc(Cn2c(=S)[nH]c3cc4c(cc3c2=O)OCO4)cc1)OC	PHOSPHO1 block 79
Cc1nc2c(ccc3nc(NC(=O)C4CC4)sc32)s1	PHOSPHO1 block 62
Nc1ccc2nc3c(=O)n(CCc4ccccc4)c(=O)[nH]c3nc2c1	TMEM16A act -6.58
COc1ccc(C)cc1NC(=O)NCc1ccco1	PHOSPHO1 block 61
Cc1cc(Br)ccc1NC(=S)Nc1cccc([N+](=O)[O-])c1	ANO1 block 100
C=CCn1c(COc2ccc(F)cc2)nnc1SCC(=O)NC(=O)NCc1ccco1	PHOSPHO1 block 93
O=c1c(Cl)c(Cl)cnn1Cc1nnc(-c2ccccc2Br)o1	TMEM16A act -13 (no result: CHT allo act, CHT inh, ANO1 block, HDAC3 inhib)
CN(C)S(=O)(=O)c1ccc(C(=O)Nc2ccccc2SCCC#N)cc1	none
O=S(=O)(NCC(c1cccnc1)N1CCN(Cc2ccccc2)CC1)c1cc(F)ccc1F (stereo not drawn)	PHOSPHO1 block 71
Cc1onc(-c2ccccc2)c1C(=O)OCC(=O)Nc1cccc(Cl)c1	HDAC3 inhib inconclusive (no result: CHT allo act, CHT inh, ANO1 block, PHOSPHO1 block)
Cc1ccc(C)c(NC(=O)CCc2nnc3ccc(N4CCCC4)nn23)c1	none
CC(=O)Nc1ccc(NC(=O)C(C)n2nc([N+](=O)[O-])c(Br)c2C)cc1 (stereo not drawn)	PHOSPHO1 block 63
CC(=O)Nc1sc(C)c(C)c1C(=O)OCC(=O)N(CC(C)C)c1c(N)n(Cc2ccccc2)c(=O)[nH]c1=O	TMEM16A act -6.6 (no result: PHOSPHO1 block)
NC(=S)Nc1cccc2cc3ccccc3cc12	PHOSPHO1 block 96.8
Clc1ccc(-c2nn3c(C4COc5ccccc5O4)nnc3s2)cc1 (stereo not drawn)	PHOSPHO1 block 92.1
Cc1cc2nc(NCCCO)n(CC(=O)c3cc(C(C)(C)C)c(O)c(C(C)(C)C)c3)c2cc1C	ANO1 block 100 (no result: PHOSPHO1 block)
O=C(Nc1ccc(C(F)(F)F)cc1)c1csc(-c2ccncc2)n1	PHOSPHO1 block 64
N#Cc1ccc(OCC(O)CN2CCN(c3ncc(C(F)(F)F)cc3Cl)CC2)cc1 (stereo not drawn)	ANO1 block 25
Cc1oc2c(c(C)cc3oc(=O)c(CC(=O)NCC(=O)NCC(=O)NCC(C)O)c(C)c32)c1C (stereo not drawn)	none
CSc1sc(-c2nnc(SCC(=O)Nc3ccccc3)n2C)c2c1C=CCC2	none
CCCCOc1ccc(S(=O)(=O)Nc2cc(OC)ccc2OC)cc1	ANO1 block 25
O=C(CSc1nnc2scc(-c3ccccc3)n12)N1CCN(Cc2ccccc2)CC1	none
CCCCCCS(=O)[C@H]1CS(=O)(=O)C[C@@H]1S(=O)CCCCCC (stereo partly drawn)	PHOSPHO1 block 96
S=c1[nH]nc(C2CC2)n1Cc1ccco1	PHOSPHO1 block 81
COc1ccc(CN(C)C(=O)Cc2ccc(OC)c(S(=O)(=O)N3CCOCC3)c2)cc1OC	none (no result: CHT allo act, CHT inh, ANO1 block, PHOSPHO1 block)
Brc1cc2c(cc1Br)OCCOCCOCCOCCO2	none
CCCCOc1cccc(/C=C(\C#N)C(=O)NC2CC2)c1	none
CCN(CC)C(C(=O)Nc1ccc(C(C)C)cc1)c1ccc2c(c1)OCO2 (stereo not drawn)	none
COc1ccc(NC(=O)C2CCN(C(=O)Nc3ccc(C)cc3)CC2)cc1OC	none
Cc1ccc(-c2nnc(SCc3ccc(C#N)cc3)n2Cc2ccco2)cc1	PHOSPHO1 block 100
CC(C)c1ccc(NC(=O)C(=O)c2cn(CC(=O)N3CCCCC3)c3ccccc23)cc1	none
Cc1ccccc1CN(C)CC(=O)Nc1cccc(S(=O)(=O)N(C)c2ccccc2)c1	PHOSPHO1 block 62
COc1cc(CCCN2C(=O)C(=O)NC[C@@H]2CCCCN)cc(OC)c1OC	none

Screening results (PubChem)
